Many of the other results were omitted from the sample, so hits are more common in it than they were.
CD11b adhes inh = inhibitors of CD11b/CD18 adhesion to fibrinogen, primary screen, K562 cells, luminescence; Integrin beta-2 (Homo sapiens) + Integrin alpha-M (Homo sapiens), P05107+P11215; ATPlite luminescence; Mn2+ added to activate the integrin; inhibition, % at 10 µM; 93,000 tested, 0.54% active; AID 1497, 2009;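 active means primary inhibition of 50% or more at 10 µM, then 40% or more on retest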
Target sequence (P05107 whole entry, looked up, other chains not shown): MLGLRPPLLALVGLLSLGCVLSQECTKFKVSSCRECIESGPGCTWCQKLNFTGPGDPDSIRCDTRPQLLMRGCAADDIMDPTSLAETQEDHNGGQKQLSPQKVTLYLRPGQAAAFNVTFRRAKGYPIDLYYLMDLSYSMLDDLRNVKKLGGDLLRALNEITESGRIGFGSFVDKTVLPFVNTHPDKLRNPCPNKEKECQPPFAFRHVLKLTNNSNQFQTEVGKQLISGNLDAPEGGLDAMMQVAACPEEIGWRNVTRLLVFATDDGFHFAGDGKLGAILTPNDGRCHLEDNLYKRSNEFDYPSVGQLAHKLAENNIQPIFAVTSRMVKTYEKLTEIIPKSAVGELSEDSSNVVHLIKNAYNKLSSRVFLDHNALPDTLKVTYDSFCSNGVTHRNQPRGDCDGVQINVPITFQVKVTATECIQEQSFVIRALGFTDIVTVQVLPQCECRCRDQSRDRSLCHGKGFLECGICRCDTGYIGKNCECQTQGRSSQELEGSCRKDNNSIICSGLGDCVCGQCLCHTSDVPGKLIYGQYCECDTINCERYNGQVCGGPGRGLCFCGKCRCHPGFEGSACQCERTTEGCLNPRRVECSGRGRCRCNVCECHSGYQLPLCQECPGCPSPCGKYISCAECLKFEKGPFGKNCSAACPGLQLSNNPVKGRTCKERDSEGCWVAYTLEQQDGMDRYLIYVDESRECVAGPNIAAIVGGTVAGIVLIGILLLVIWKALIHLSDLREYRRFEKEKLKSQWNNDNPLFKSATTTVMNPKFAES
D1 mod = D1 CRE-luciferase signal change, two-sided – cell-based, HEK293 D1, dopamine EC30, D1 allosteric modulator project, primary screen; D(1A) dopamine receptor (Homo sapiens), P21728; dopamine EC30 potentiation; actives deviate in either direction; B-score at 10 µM; 58,000 tested, 5.9% active; AID 641, 2007;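 active means luminescence count or its row- and column-corrected plate score outside the 99.7% band of the plate's sample wells, on either side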
CD11b adhes enh = enhancers of CD11b/CD18 adhesion to fibrinogen, primary screen, K562 cells, luminescence; Integrin beta-2 (Homo sapiens) + Integrin alpha-M (Homo sapiens), P05107+P11215; activation, % at 10 µM; 93,000 tested, 0.07% active; AID 1499, 2009; ATPlite luminescence;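 active means 10 µM primary screen giving 50% or more activity, confirmed by 40% or more on retest at that dose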
DAT uptake mod = changed hDAT dopamine uptake under cocaine IC80, either direction, primary screen, cocaine antagonist project, cell-based, LLC-PK1 hDAT, [14C]-dopamine uptake, MLSMR | Sodium-dependent dopamine transporter (Homo sapiens), Q01959 | LLC-PK1 hDAT cells, [14C]-dopamine uptake with cocaine IC80; actives deviate in either direction | B-score at 10 µM | 110,000 tested, 1.3% active | AID 449768, 2010;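 active means Z score or B-score, a plate-position-corrected score, falls beyond the plate's 99.7% confidence bounds, in either direction; inactive means both scores lie inside the 99.7% bounds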;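 further: scored against the spread of the other compound wells on the same plate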
PTK2B oligo ant = antagonists of Pyk2 self-association, primary screen, Q293 cells, FERM NanoBiT luminescence, HTS; Protein-tyrosine kinase 2-beta (Homo sapiens), Q14289; stronger effect = lower value; z-score (the deposit names both 25 µM and 10 µM); 99,000 tested, 0.83% active;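 active means Z-score of -3 or lower, scaled per plate to the spread of control and sample wells; inactive means z-score above -3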;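 further: negative z-score means lost luminescence so less FERM oligomerization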
FAK inh = FAK kinase inhibitors, primary screen, biochemical; biochemical FAK kinase activity assay; 97,000 tested, 0.84% active; inhibition, %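 (tested at 7 µM)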; Focal adhesion kinase 1 (Homo sapiens), Q05397; in the data active means inhibition above about 19%;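 further: 0% = DMSO and 100% = reference compound high control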
An asterisk follows results filed as active; . = not tested or not shown.

SMILES	CD11b adhes inh	D1 mod	CD11b adhes enh	DAT uptake mod	PTK2B oligo ant	FAK inh
CCOC(=O)C(NC(C)=O)(Nc1ccc(S(=O)(=O)Nc2onc(C)c2C)cc1)C(F)(F)F (configuration not stated)	-9	-6.9*	4	-0.37	0.95	-4
C=C(Br)Cn1c(CC(C)C)nc2ccccc21	2	-3.3*	0	-0.91	1.1	2
Cc1ccc(C)n1-c1ccc(C(=O)NN)cc1	-10	.	-2	.	.	.
OCc1nn2c(c1Br)NC(c1ccccc1)CC2C(F)(F)F (configuration not stated)	-3	0.58	3	0.93	0.42	-1
Nc1ccccc1Nc1ccccc1	-2	.	5	2.5*	-2	1
Cc1cc(C(=O)NNC(=S)NC(=O)/C=C/c2ccccc2Cl)n[nH]1	65*	.	1	-0.017	-0.55	0
Cc1nc(=O)c(-c2ccccc2)c(C)n1-c1ccccc1O	-13	-5.6*	2	-1.3	-0.62	.
O=C(C1COc2ccccc2O1)N1CCOCC1 (configuration not stated)	-6	-1.3	-1	-0.81	-0.37	-5
CCN(CC)C(=O)CN1C(=O)COCC1=O	0	.	-1	0.24	-0.3	-3
COCCOC(=O)C1=C(C)NC2=C(C(=O)CCC2)C1c1ccc(N(C)C)cc1 (configuration not stated)	-6	-0.031	-5	3.1*	-0.27	-3
CC1CCCCC1NC(=O)COC(=O)c1ccc(N(C)C)cc1 (configuration not stated)	4	.	-4	0.51	-3.1*	1
CCc1cccc(NC(=O)CN(c2ccc(OC)cc2)S(=O)(=O)c2c(C)n[nH]c2C)c1	-9	.	2	0.33	-3.2*	2
Cc1ccc(NC(=O)c2c(C)noc2C)cc1	2	.	-4	0.36*	2.3	0
Cn1nnnc1SCC(=O)N1CCN(c2cccc(Cl)c2)CC1	-6	-0.76	-4	-0.18	-0.6	0
COc1ccc(O)c(C(=O)c2cnc3onc(C)c3c2)c1	3	.	-6	0.91	-2.2	-2
c1cc(Nc2ncnc3sccc23)cc(-c2nnc3n2CCCCC3)c1	0	-0.49	2	2.1	-0.46	1
Brc1ccc(-n2cc(-c3ccccc3)c3c(NN4CCOCC4)ncnc32)cc1	-6	.	0	.	-0.96	.
COc1ccc(CC(=O)Nc2oc(-c3ccccc3)c(-c3ccccc3)c2C#N)cc1OC	.	-0.94	.	0.37	-3.3*	-2
O=C(COc1ccccc1Cl)N1CCN(c2ccc([N+](=O)[O-])c(N3CCOCC3)c2)CC1	8	.	5	1.7	-1.4	-5
CC(C)(C)CC(C)(C)NC(=O)CSCC(=O)Nc1ccc2ccccc2c1	.	.	.	0.16	-0.98	0
C/C(CCc1ccc2c(c1)OCO2)=N\N=C(/N)SC1CC(=O)N(c2ccccc2F)C1=O (configuration not stated)	.	.	.	-0.02	0.7	-3
O=C(Nc1ccc2nc(SCc3ccc(Cl)cc3)sc2c1)c1ccccc1C(=O)N1CCOCC1	-10	.	1	-7.1*	0.4	-9
Cc1cccc(CCNC(=O)c2nnc(Cc3ccc(Cl)cc3)o2)c1	.	0.029	.	.	.	.
Cc1nn(-c2ccccc2)c(Cl)c1/C=C1\SC(=S)NC1=O	101*	.	-10	-4.4*	-2.3	-1
Cn1cccc1Cc1nnc(SCC(=O)Nc2ccc3c(c2)OCCO3)n1CCc1ccccc1	12	-0.3	-5	2.5*	.	1
O=C(/C(C=Nc1ccc(F)cc1)=C(/O)c1ccco1)C(F)(F)F	18	.	0	.	.	.
CCOc1cc(/C=C2\C(=O)N(c3ccc(C(N)=O)cc3)N=C2C)ccc1OC(=O)c1cccs1	8	.	81*	0.55	0.16	5
CCn1c(SCC(=O)Nc2nccs2)nnc1-c1ccc(S(=O)(=O)N2CCCCCC2)cc1	16	.	0	-0.85	-1.5	0
O=C(CSc1nc(Cc2ccccc2)nc2ccccc12)c1ccc2c(c1)OCCO2	16	.	-2	-0.14	0.18	-7
